Inconclusive results are not listed. Activity calls are given as the source filed them. Unless noted, calls follow the shape of the dose curve; as a rule, active = well fitted curve in the direction sought with a large enough effect; inconclusive = small, poorly fitted or top-dose-only effect, or another doubt; inactive = no such curve, though single readings can be large; an effect the other way counts as inactive or inconclusive. Where a SMILES comes first, the peptide text is derived from it. Bridges are numbered along the chain shown (N, C = ends). [ ]: non-standard residue; d: D form. The star is where a group is joined. AFC = O=c1cc(C(F)(F)F)c2ccc(N*)cc2o1; X1 = CCC(C)C(N)C1=NC(C(=O)*)CS1; dOrn = NCCC[C@@H](N)C(=O)O
Molecular target: Cytochrome P450 2C9 (Homo sapiens) (UniProt P11712)
Test: Cytochrome P450 family 2 subfamily C member 9 (CYP2C9) small molecule antagonists: luciferase biochemical (cell-free) qHTS assay (AID 1645842; active = well fitted curve in the direction sought with a large enough effect in the repeat runs; an effect the other way counts as inactive or inconclusive; also: nearly all actives have a fitted effect of over 55% in size; as to activity change, negative = inhibition: % is scaled to controls: 0 for no effect and ±100 for the full control effect)
Settings: P450-Glo CYP2C9 enzyme assay, luciferin luminescence; series mostly up to 57.4 µM; activity change, negative = inhibition: at the top concentration
In short: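 Luminescence, after 20 min with luciferin detection reagent, reflected CYP2C9 turnover during a 1 h NADPH-driven reaction at 37C. Enzyme-substrate mix contained 0.4% bovine serum albumin and was preincubated with compound 10 min at room temperature.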
Potency is read from the fitted curve at half-maximal effect.

Cytochrome P450 2C9 (Homo sapiens), sequence (P11712 whole entry, looked up): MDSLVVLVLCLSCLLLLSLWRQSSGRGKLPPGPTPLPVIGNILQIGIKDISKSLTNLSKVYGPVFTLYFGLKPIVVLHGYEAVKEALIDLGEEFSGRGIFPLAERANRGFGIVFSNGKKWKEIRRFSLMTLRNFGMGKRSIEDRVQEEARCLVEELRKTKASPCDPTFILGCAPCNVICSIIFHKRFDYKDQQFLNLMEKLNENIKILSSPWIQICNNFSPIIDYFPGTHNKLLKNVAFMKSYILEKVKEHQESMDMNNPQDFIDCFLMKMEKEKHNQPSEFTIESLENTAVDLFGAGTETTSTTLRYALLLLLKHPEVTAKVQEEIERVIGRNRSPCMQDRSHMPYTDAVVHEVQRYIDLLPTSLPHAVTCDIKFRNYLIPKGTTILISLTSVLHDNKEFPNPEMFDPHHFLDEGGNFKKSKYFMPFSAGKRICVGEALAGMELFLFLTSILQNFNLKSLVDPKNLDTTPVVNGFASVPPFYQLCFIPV

Compound	activity change, negative = inhibition	Potency
Cc1nnc(C(C)C)n1C1CC2CCC(C1)N2CC[C@H](NC(=O)C1CCC(F)(F)CC1)c1ccccc1 (stereo not given in full)	3.53% (inactive)	–
CCCCCCCC(=O)O	9.11% (inactive)	–
Clc1ccc(CN[C@H]2CCN(c3ncc(Br)cn3)C2)c(Cl)c1	–	8.49 µM (active)
CNC1CCN(C(Cc2cccc(-c3ccncc3)c2)C(=O)c2sc3c(F)ccc(F)c3c2Cl)CC1 (stereo not given)	–	10.7 µM (active)
CCN(CC)Cc1cc(Nc2ccnc3cc(Cl)ccc23)ccc1O	-14.3% (inactive)	–
CC(C)(C)NCC(O)COc1cccc2c1CCCC2=O (stereo not given)	-7.46% (inactive)	–
C[C@]12C=CC(=O)C=C1CC[C@@H]1[C@@H]2[C@@H](O)C[C@@]2(C)[C@H]1CC[C@]2(O)C(=O)COC(=O)CCC(=O)O	0.657% (inactive)	–
Cc1c(C)c2c(c(C)c1O)CC[C@@](C)(CCC[C@H](C)CCC[C@H](C)CCCC(C)C)O2	1.39% (inactive)	–
CCCCC(CC)COC(=O)CC(C(=O)OCC(CC)CCCC)S(=O)(=O)O (stereo not given)	11% (inactive)	–

Molecular target: N-terminal Xaa-Pro-Lys N-methyltransferase 1 (Homo sapiens) (UniProt Q9BV86)
Test: Confirmatory qHTS for Inhibitors of N-terminal methyltransferase 1 (NTMT1): MTaseGlo Assay (AID 1645874); also: nearly all actives have a fitted effect of over 65% in size;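 as to activity change, negative = inhibition: luminescence from SAH made as NTMT1 methylates SPKRIA peptide using SAM; 0% = DMSO control and -100% = no-enzyme control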
Settings: NTMT1 enzyme, MTase-Glo SAH luminescence; series mostly up to 100 µM; activity change, negative = inhibition: at the top concentration
In short: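 NTMT1 (125 nM) preincubated 15 min with compound and 100 uM SAM, then 1 uM SPKRIA peptide added for 30 min at room temperature. SAH detected by MTase-Glo luminescence; normalized to no-enzyme and DMSO controls, fitted to 4-parameter Hill.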

N-terminal Xaa-Pro-Lys N-methyltransferase 1 (Homo sapiens), sequence (Q9BV86 whole entry, looked up): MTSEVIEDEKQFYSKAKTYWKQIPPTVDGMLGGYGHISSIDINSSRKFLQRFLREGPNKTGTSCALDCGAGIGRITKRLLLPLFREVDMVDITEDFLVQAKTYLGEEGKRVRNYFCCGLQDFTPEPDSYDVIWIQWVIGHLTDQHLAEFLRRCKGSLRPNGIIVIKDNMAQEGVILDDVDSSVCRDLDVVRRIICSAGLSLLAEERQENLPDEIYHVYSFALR

Compound	Potency	activity change, negative = inhibition
COc1cc2c(Nc3ccc(Cl)c(Cl)c3F)ncnc2cc1OCC1C[C@@H]2CN(C)C[C@@H]2C1 (stereo not given in full)	15.1 µM (active)	–
C=Cc1cc(O)cc2nc(-c3ccc(O)c(F)c3)oc12	44.7 µM (active)	–
CC(=O)N[C@@H](CC(C)C)C(=O)N[C@@H](CCC(=O)O)C(=O)N[C@@H](CCC(=O)O)C(=O)N[C@@H](CC(=O)O)C(=O)Nc1ccc2c(C(F)(F)F)cc(=O)oc2c1 (Ac-LEED-{AFC})	–	2.64% (inactive)
CCC(C)C(N)C1=NC(C(=O)N[C@@H](CC(C)C)C(=O)N[C@H](CCC(=O)O)C(=O)N[C@H](C(=O)N[C@H]2CCCCNC(=O)[C@H](CC(N)=O)NC(=O)[C@@H](CC(=O)O)NC(=O)[C@H](Cc3cnc[nH]3)NC(=O)[C@@H](Cc3ccccc3)NC(=O)[C@H]([C@@H](C)CC)NC(=O)[C@@H](CCCN)NC2=O)[C@@H](C)CC)CS1 (stereo not given in full) (X1-L[dE]IK[dOrn]I[dF]H[dD]N; lactam 4-C)	2.94 µM (active)	–
CC(C)(O)c1ccc2c(c1)C(=O)CC1[C@](C)(CO)CCC[C@]21C (stereo not given in full)	–	-9.85% [at 51.5 µM] (inactive)

Tested on: not listed separately
Test: Primary qHTS for inhibitors of nuclear receptor binding SET domain protein 2 (NSD2) in an isogenic RCH-ACV NSD2 p.E1099K mutant (9B) (AID 1645876); also: nearly all actives have a fitted effect of over 70% in size; as to activity change, negative = viability loss: % is scaled to controls: 0 for no effect and ±100 for the full control effect
Settings: RCH-ACV (leukaemia line) NSD2 E1099K (9B) viability, CellTiter-Glo, 72 h; series mostly up to 44.9 µM; activity change, negative = viability loss: at the top concentration

Compound	activity change, negative = viability loss	Potency
O=C(OCC12OC1C=CC(OC(=O)c1ccccc1)C2O)c1ccccc1 (stereo not given)	-29.9% (inactive)	–
C=C(C)[C@@H]1CC[C@](C)(O)[C@@H](OC(=O)c2ccccc2)C1	-30.6% (inactive)	–
O=c1ccn(C2OC(CO)C(O)C2O)c(=O)[nH]1 (stereo not given)	1.49% (inactive)	–
CC1=CC2(O)/C=C/C(C)(O)CC(O)/C=C/C(=O)OC23C(=O)NC(CC(C)C)C3C1C (stereo not given)	-26.9% [at 17.3 µM] (inactive)	–
CCOC(=O)Nc1nc2ccccc2[nH]1	-19% (inactive)	–
CC(=O)OC[C@]1(O)[C@H]2[C@H](OC(=O)CC(C)C)OC=C(CO[C@@H]3O[C@H](CO)[C@@H](O)[C@H](O)[C@H]3O)[C@H]2C[C@@H]1O	-18.3% [at 17.3 µM] (inactive)	–
COc1c(C(CC(C)C)OC(C)=O)ccc(Oc2c(O)cc(C)cc2/C=C/C(C)=O)c1C(=O)O (stereo not given)	-19.3% [at 17.3 µM] (inactive)	–
Clc1ccc2c(c1)C1=NCCN1c1c(-c3noc(C4CC4)n3)ncn1-2	-18.1% (inactive)	–
CC1CCC2(C)C(CC(O)C(O)C23CO3)C1(C)CCC1=CC(=O)OC1O (stereo not given)	-28.6% (inactive)	–
Cc1ccc(Sc2cncc3sc(C(N)=O)cc23)cc1	-26.5% (inactive)	–
COc1cc2c(Nc3ccc(Cl)c(Cl)c3F)ncnc2cc1OCC1C[C@@H]2CN(C)C[C@@H]2C1 (stereo not given in full)	–	2.95 µM (active)
CC(C)CC(=O)OC[C@H]1O[C@@](COC(=O)CC(C)C)(O[C@H]2O[C@H](CO)[C@@H](O)[C@H](O)[C@H]2OC(=O)CC(C)C)[C@@H](OC(=O)CC(C)C)[C@@H]1O	-7.76% [at 17.3 µM] (inactive)	–
CC1=CC(=O)OC(C)(CC(C)(O)C(=O)O)C1 (stereo not given)	-13.4% (inactive)	–
Cc1nnc(C(C)C)n1C1CC2CCC(C1)N2CC[C@H](NC(=O)C1CCC(F)(F)CC1)c1ccccc1 (stereo not given in full)	–	inactive
CC/C=C\C[C@H]1C(=O)C=C[C@@H]1CCCCCCCC(=O)O	-17.6% (inactive)	–
CC(=O)N[C@@H](CC(C)C)C(=O)N[C@@H](CCC(=O)O)C(=O)N[C@@H](CCC(=O)O)C(=O)N[C@@H](CC(=O)O)C(=O)Nc1ccc2c(C(F)(F)F)cc(=O)oc2c1 (Ac-LEED-{AFC})	-0.572% (inactive)	–

Compound	activity change, negative = viability loss	Potency
COCC(=O)N1CCc2cc(-c3csc(NC(=O)c4cc(OC)cc(OC)c4)n3)ccc21	-8.99% (inactive)	–
C[C@@H]1O[C@@H](O[C@H]2[C@H](OC(=O)C34CCC5(C)C(=CCC6C7(C)CC(O)C(O[C@@H]8O[C@H](C(=O)O)[C@@H](O)[C@H](O)[C@H]8O)C(C)(C(=O)O)C7CCC65C)C3CC(C)(C)CC4O)O[C@H](C)[C@@H](O)[C@@H]2O)[C@H](O)[C@@H](O[C@@H]2OC[C@](O)(CO)[C@H]2O[C@@H]2O[C@H](CO)[C@@H](O)[C@H](O)[C@H]2O)[C@H]1O (stereo not given in full)	-24% [at 9.23 µM] (inactive)	–
CC(=O)C1CCC2(C)C3=C(CCC12C)C1(C)CCC(=O)C(C)(C)C1CC3 (stereo not given)	-9.88% (inactive)	–
CC1CCCC2OC2C(=O)c2c(O)cc(O)cc2CC(=O)O1 (stereo not given)	-20.5% (inactive)	–
CC(=O)NC(C(=O)OC1CCC(C)(C)C2CC=C3C(=O)OCC3(O)C12C)C(C)C (stereo not given)	-28.3% [at 17.3 µM] (inactive)	–
Cc1cn2c(N)c(Cl)cc(C(=O)NCC3CCN(CC(C)C)CC3)c2n1	-22.5% (inactive)	–
C/C(=C\CCC(C(=O)O)C1CCC2(C)C3=C(CCC12C)C1(C)CCC(=O)C(C)(C)C1CC3)C(=O)O (stereo not given)	-19.2% [at 17.3 µM] (inactive)	–
CCC(C)C(N)C1=NC(C(=O)N[C@@H](CC(C)C)C(=O)N[C@H](CCC(=O)O)C(=O)N[C@H](C(=O)N[C@H]2CCCCNC(=O)[C@H](CC(N)=O)NC(=O)[C@@H](CC(=O)O)NC(=O)[C@H](Cc3cnc[nH]3)NC(=O)[C@@H](Cc3ccccc3)NC(=O)[C@H]([C@@H](C)CC)NC(=O)[C@@H](CCCN)NC2=O)[C@@H](C)CC)CS1 (stereo not given in full) (X1-L[dE]IK[dOrn]I[dF]H[dD]N; lactam 4-C)	–	inactive
C[C@@H]1O[C@@H](O[C@H]2[C@H](O)[C@@H](C(=O)O)O[C@@H](O[C@H]3CC[C@@]4(C)C(CC[C@]5(C)C4CC=C4C6CC(C)(C)CC[C@]6(C(=O)O)CC[C@]45C)C3(C)C)[C@@H]2O[C@@H]2O[C@H](CO)[C@@H](O)[C@H](O)[C@H]2O)[C@H](O)[C@H](O)[C@H]1O (stereo not given in full)	-6.46% [at 9.23 µM] (inactive)	–
CCCC1=CC2=C(CO1)C(=O)C(C)(OC(=O)c1c(C)cc(OC)cc1O)C(O)C2 (stereo not given)	-12.4% [at 17.3 µM] (inactive)	–
C=C(C)C(C)C1OC23CC4(CO2)C(CCC2C5(C)CCC(OC6OCC(O)C(OC7OC(CO)C(O)C(OC8OCC(O)C(O)C8O)C7O)C6OC6OC(CO)C(O)C6O)C(C)(C)C5CCC24C)C3C(C)(O)C1OC(C)=O (stereo not given)	-26.7% [at 9.23 µM] (inactive)	–
COC(=O)C1C(CC(C)=O)C=CC(O)C12Oc1cc(C)cc(O)c1C2=O (stereo not given)	-19.6% (inactive)	–
CC(C)(O)c1ccc2c(c1)C(=O)CC1[C@](C)(CO)CCC[C@]21C (stereo not given in full)	-9.95% (inactive)	–
C=CC1(C)CC(OC(=O)C(=C)C(O)COC(C)=O)C(C(=C)C(=O)OC)C(O)C1C(=C)CO (stereo not given)	-13.4% [at 17.3 µM] (inactive)	–
C/C=C/C1=CC2=CC(=O)C(C)(O)C(OC(=O)c3c(C)cc(O)cc3O)C2CO1 (stereo not given)	-21.5% (inactive)	–

— PubChem BioAssay (NCATS)
